Source: PubChem BioAssay (several laboratories)
M1 antagonist – blocks the rat M1 muscarinic receptor response to acetylcholine; P08482; actives 3.4% (n = 64,000); CHO-M1 cells, Fluo-4 calcium, ACh EC80 antagonist mode; hits give low values; B-score at 10 µM;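 active = calcium fluorescence response, raw or row-and-column corrected B-score, differing from the plate sample mean either way at a set confidence level, mostly lower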
Target sequence (P08482 whole entry, looked up): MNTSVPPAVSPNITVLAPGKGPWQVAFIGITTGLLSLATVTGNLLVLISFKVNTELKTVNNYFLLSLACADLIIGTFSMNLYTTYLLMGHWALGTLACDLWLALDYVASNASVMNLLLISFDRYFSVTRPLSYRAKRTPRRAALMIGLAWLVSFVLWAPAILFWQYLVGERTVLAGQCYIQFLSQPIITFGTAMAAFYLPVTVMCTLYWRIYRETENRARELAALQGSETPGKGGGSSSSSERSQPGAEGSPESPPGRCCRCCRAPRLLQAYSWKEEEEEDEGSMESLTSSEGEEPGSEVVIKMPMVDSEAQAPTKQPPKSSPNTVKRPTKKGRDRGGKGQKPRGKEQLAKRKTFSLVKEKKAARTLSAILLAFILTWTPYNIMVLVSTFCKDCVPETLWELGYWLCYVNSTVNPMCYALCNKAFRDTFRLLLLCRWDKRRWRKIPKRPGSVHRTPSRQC
M1 agonist – activates the M1 muscarinic receptor. actives 3% (n = 64,000). CHO-M1 cells, Fluo-4 calcium fluorescence, agonist mode; hits give high values. B-score at 10 µM. AID 626;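 active = fluorescence rise, raw or as B-score row- and column-corrected plate score, outside the 99.7% band of its plate's samples, either direction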
Her2 expr inh – Her2 kinase expression inhibition; P04626; SKBR-3 HER2 protein level, AlphaScreen, 18-24 h; hits give low values; HER2 level % of control, % at 10 µM; actives 0.69% (n = 65,000); AID 645;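 active = HER2 level under 5% of the carrier-only control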;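 note: 100% = DMSO carrier and 0% = 500 nM PU-H71 HSP90 inhibitor; lower value means stronger loss of Her2 protein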
JNK3 inh – blocks human JNK3 kinase activity | purified JNK3 kinase activity, HTS | inhibition, % at 8 µM | actives 0.61% (n = 60,000); in the data active = inhibition above about 17%;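 note: 0% = DMSO and 100% = reference inhibitor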
FXIIa mix inh – inhibitors of human coagulation factor XIIa, pooled mixtures; actives 0.2% (n = 62,000); inhibition, % at 5 µM; purified FXIIa, fluorogenic substrate; P00748;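 note: 0% = enzyme without compound and 100% = no enzyme blank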
FXIa mix inh – inhibitors of human coagulation factor XIa, pooled mixtures. actives 0.19% (n = 62,000). purified FXIa, fluorogenic substrate. P03951. inhibition, % at 5 µM;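 note: each value is inhibition by a whole ten-compound pool holding the compound; 0% = enzyme with no mixture and 100% = wells lacking enzyme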
An asterisk follows results filed as active; / = not tested or not shown. The list is not random: actives were taken first. Their share in the collection is about 6.9%. Cut-off read from the data, not from the text of the source, unless noted: active = inhibition above about 20% (passing the limit was not always enough); inactive = the rest.

SMILES	M1 antagonist	M1 agonist	Her2 expr inh	JNK3 inh	FXIIa mix inh	FXIa mix inh
Cc1ccccc1-n1c(N)cc(=O)[nH]c1=S	1	0.013	86	2	2	2
CC1=C(C(=O)OCC(C)C)C(c2ccc(F)cc2)NC(=O)N1 (stereo not given)	0.8	0.91	102	2	-3	5
Cc1ccnc(NC(=O)CSc2cc(=O)n(C)c3ccccc23)c1	0.41	0.77	81	26*	2	9
C=C(C)Cn1c(-c2ccc(OC)cc2)nc2ccccc21	-1.1	0.31	-20*	-8	/	/
Cc1nc2sc3c(c2c(=O)n1/N=C/c1ccco1)CCCC3	-0.027	-0.039	94	-4	4	5
CCOc1ccc(CCNC(=O)C2CCN(c3nn4c(=O)cc(C)nc4s3)CC2)cc1OCC	0.14	1.6	99	2	10	0
Cc1ccc(S(=O)(=O)N2CCN(C(=O)CCC(=O)N3CCc4ccccc43)CC2)cc1	-3.3*	1.1	70	/	1	4
N#C/C(=C(\O)c1ccco1)c1ccccn1	-1.7	0.62	75	19*	-1	-7
COc1ccc(OCC(=O)NCc2cccnc2)cc1	-0.93	0.092	-14*	2	-2	2
CC(C)COC(=O)n1c(SCC(=O)N(C)C)nc2ccccc21	0.55	1.3	100	1	5	10
CCOC(=O)C1=C(C)NC(=O)NC1c1c(OCC(=O)N2CCCCC2)ccc2ccccc12 (stereo not given)	-0.31	0.31	66	-2	-1	45
CCOC(=O)N1CCN(S(=O)(=O)c2cc(Cl)ccc2Cl)CC1	0.95*	-0.74	114	/	-20	-3
COCCNc1nc(C(C)(C)C)nc2c1nnn2Cc1ccccc1Cl	-0.16	-0.42	-25*	/	5	4
O=C(OCC1OC2C(Oc3nc(=O)ccn32)C1O)c1ccccc1 (stereo not given)	-0.49	2.4	115	-4	-17	1
Cc1cccc(-c2c3c(=O)n(C)c(=O)n(C)c3c3nnc4ccccc4n23)c1	-0.85	5.2*	56	1	/	/
O=C1CCCc2c1nn(-c1ccccc1)[n+]2[O-]	0.61	-1.5	81	4	2	2
CCOc1ccc2nc(NCCCNS(=O)(=O)c3ccccc3)c(C#N)cc2c1	-0.018	-1.4	88	1	-14	3
O=C(NCc1ccccn1)c1coc(=O)c(Br)c1	-0.059	0.18	163	0	/	/
CCn1c(C)csc1=NC(=O)c1ccccc1O	-0.23	-0.027	91	23*	-1	16
CCCOc1cccc(C(=O)Nc2cccc(NC(=O)c3ccco3)c2)c1	-0.26	6*	49	-3	7	4
CC1CCC2(CC1)NC(=O)c1ccccc1O2 (stereo not given)	0.16	-0.21	109	-5	-2	6
O=C(CSc1nnc(Cc2ccccc2)n1C1CCCCC1)N1CCOCC1	1.1*	0.85	77	-1	2	1
CS(=O)(=O)N1CCN(C(=O)c2ccccc2)C1	-0.038	0.34	105	0	-20	6
Cc1nc2cccc(C(=O)NCc3ccccc3)c2o1	-0.19	-0.034	86	23*	0	6
O=C(CN1C(=O)NC2(CCCc3ccccc32)C1=O)N1CCc2ccccc2C1 (stereo not given)	0.24	-0.43	78	1	0	4
SMILES	M1 antagonist	M1 agonist	Her2 expr inh	JNK3 inh	FXIIa mix inh	FXIa mix inh
N#CCCCSC1=C(C#N)C(c2ccccc2Cl)CC(=O)N1 (stereo not given)	0.012	0.66	66	-3	7	11
O=C(c1ccco1)N1CCN(C(=O)c2cc(-c3ccccn3)nc3ccc(Cl)cc23)CC1	-0.85	5.3*	67	-4	0	7
Cn1nnnc1SCC(=O)Nc1c(Cl)cccc1Cl	0.24	0.51	-20*	2	7	-1
O=C(c1ccc(Cl)cc1)C1C2C(=O)N(c3ccccc3)C(=O)C2C2CCCN21 (stereo not given)	0.86	15*	84	5	3	4
Cc1cn(S(=O)(=O)c2ccc(Br)c3ccccc23)cn1	-0.24	-0.72	104	40*	1	1
CS(=O)c1nc(-c2ccc(Br)cc2)cc(-c2ccccc2)c1C#N (stereo not given)	0.13	0.15	-22*	-3	2	7
c1ccc2c(Cn3ccnc3)c[nH]c2c1	-0.97	0.18	114	-2	-5	5
COc1ccc2c(c1OC)C(=O)OC2Nc1ccccc1S(=O)(=O)C(F)F (stereo not given)	-0.0044	-0.22	-21*	3	5	6
COc1ccccc1C(=O)Nc1ccccn1	0.55	-0.18	72	13	4	4
Nc1c(S(=O)(=O)c2ccccc2)c2nc3ccccc3nc2n1/N=C/c1cccc(O)c1	-0.25	-0.22	-28*	-3	5	9
O=S(=O)(Nc1ccccc1F)c1ccc2nsnc2c1	-1.1	-1	/	-10	21*	2
COc1ccc(OC)c(NC(=O)c2nnn(Cc3ccccc3C)c2N)c1	0.047	-0.43	102	/	1	3
Cc1cccn2c(=O)c3cc(C#N)c(=NC(=O)c4ccc5c(c4)OCO5)n(CC(C)C)c3nc12	-0.35	-0.54	32	-8	-19	1
O=C(C1CCN(S(=O)(=O)c2cccc3cccnc23)CC1)N1CC=C(c2ccccc2)CC1	-2	4.5*	92	-3	30	5
O=S(=O)(c1ccc2nc(COc3ccc(Cl)cc3Cl)[nH]c2c1)N1CCOCC1	1.1	0.94	94	1	8	-5
CN1C(=O)Cc2cc(S(=O)(=O)N3CCOCC3)ccc21	-0.64	0.31	102	2	0	8
COCCn1c(SCC(=O)NCCc2ccccc2)nnc1-c1ccco1	0.027	0.13	111	-8	9	-2
COC(=O)c1ccc(NC2=CC(=O)CC(C)(C)C2)cc1	0.004	-0.035	84	2	-13	0
O=C(Oc1ccc2c(c1)OCO2)c1cc2c(s1)CCC2	0.54	0.57	-7.5*	1	7	10
CC(C)OC(=O)c1nn2c(C(F)(F)F)cc(-c3ccc(Br)o3)nc2c1Br	-0.0099	9.7*	95	2	/	/
Cc1onc(-c2ccccc2Cl)c1C(=O)Nc1cccnc1	-0.17	-1.1	92	4	-17	5
CCCCn1c(=O)n(C)c(=O)c2c(C(F)(F)F)cc(-c3ccncc3)nc21	-0.24	1.1	108	3	44*	6
CC1CN=C(N(C(=O)Nc2ccccc2)c2ccc(S(=O)(=O)N3CCOCC3)cc2)S1 (stereo not given)	-1.4	-1.6	1.3*	1	-15	6
O=C(OC(C(=O)NCc1ccc2c(c1)OCO2)c1ccc(Cl)cc1)c1ccco1 (stereo not given)	-0.031	0.22	96	2	-21	8
CCOC(=O)CNc1c(-c2ccc(O)cc2)nc2ccc(Cl)cn12	-1.4	7.8*	109	-4	5	2
